According to PubChem BioAssay (Tox21):
“And” between values parts separate entries of the source, which are not always exact repeats. Identical values can stand only once. Inconclusive results are not listed. Some structures have more than one record in an assay (separate samples or runs), and their calls can disagree. The source made the active and inactive calls. Unless noted, calls come from the whole dose curve; as a rule, active = well fitted curve in the direction sought with a large enough effect in the repeat runs; inconclusive = weak or mixed curves; inactive = no such curve, though single readings can be large; an effect the other way counts as inactive or inconclusive.

What was measured:
[1] = qHTS assay to identify small molecule agonists of the constitutive androstane receptor (CAR) signaling pathway - cell viability counter screen (AID 1224836); note: nearly all actives have a fitted effect of over 45% in size
Procedure, shortened: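 Cell viability multiplexed with the CAR agonist screen: CellTiter-Fluor fluorescence after 23 hr at 37 C. HepG2-CYP2B6-hCAR cells got compounds at 15 concentrations with PK11195 at 0.75 uM final.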

[2] = qHTS assay to identify small molecule antagonists of the constitutive androstane receptor (CAR) signaling pathway - cell viability counter screen (AID 1224837); note: nearly all actives have a fitted effect of over 45% in size
Procedure, shortened: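 Cells are seeded, rested 4 hr at 37 C/5% CO2, dosed with compound (15-point series) and 50 nM CITCO, incubated a further 23 hr, and then CellTiter-Fluor reagent is added before fluorescence is read. The line is HepG2 with stable hCAR and CYP2B6-2.2kb.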

[3] = qHTS assay to identify small molecule antagonists of the estrogen related receptor signaling pathway with the pleiotropic PPARgamma coactivator (PGC) from Tox21 10K library - cell viability counter screen (AID 1224840; active = well fitted cell-killing curve with a large enough effect in the repeat runs, not every such curve was filed as active; note: nearly all actives have a fitted effect of over 40% in size; note: potency is the fitted concentration of half-maximal effect)
Procedure, shortened: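 Cell viability is measured by CellTiter-Fluor fluorescence in PGC/ERR cells that receive compounds after a 6-hour attachment period and are then incubated 17.5 hours at 37 C.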

[4] = qHTS assay to identify small molecule antagonists of the estrogen related receptor signaling pathway with the pleiotropic PPARgamma coactivator (PGC) from Tox21 10K library (AID 1224841; call rule not given here; note: actives are mostly falling curves and most rising ones were filed inactive; nearly all actives have a fitted effect of over 50% in size)
Procedure, shortened: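 Cells stably carrying the PGC/ERR reporter, seeded at 2,000 per well, received pin-transferred compounds 6 h post-plating. Exposure lasted 18 h at 37 C. Signal: One-Glo luminescence.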

[5] = biological target: Thyrotropin receptor (Homo sapiens) (UniProt P16473); assay: qHTS assay to identify small molecule agonists of the thyroid stimulating hormone receptor (TSHR) signaling pathway (AID 1224843; calls by dose curve; note: nearly all actives have a fitted effect of over 45% in size; note: potency is the fitted concentration of half-maximal effect)
Procedure, shortened: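 HEK293/TSHR, 800 cells/well; cpd 30 min RT; add cAMP-d2 + anti-cAMP-cryptate, 1 h RT; fluorescence read on plate reader. 15-pt titration, n=3.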

[6] = qHTS assay to identify small molecule agonists of the hypoxia (HIF-1) signaling pathway - cell viability counter screen (AID 1224844; calls by dose curve; note: nearly all actives have a fitted effect of over 50% in size)
Procedure, shortened: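 Viability counter screen: HRE-bla ME-180 cells plated 5 hrs before compound addition, treated 17 hrs at 37C and 5% CO2, then CellTiter-Glo added after the FRET reporter read; luminescence after 30 min.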

[7] = qHTS assay to identify small molecule agonists of H2AX (AID 1224845; active = well fitted activation curve with a large enough effect in the signal ratio in the repeat runs, not every such curve was filed as active; the % refers to the signal ratio)
Procedure, shortened: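 Wild-type CHO-K1 cells, plated overnight, exposed 3hr at 37C to 15 concentrations (0.76% DMSO final). Lysed, then HTRF anti-pH2AX (S139) cryptate and anti-H2AX-d2 antibodies, 24 hr room temperature; 665/620 nm emission read.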

[8] = qHTS assay to identify small molecule agonists of the hypoxia (HIF-1) signaling pathway (AID 1224846; active = well fitted activation curve with a large enough effect in the signal ratio in the repeat runs, not every such curve was filed as active; the % refers to the signal ratio)
Procedure, shortened: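 Agonist mode reporter screen. ME-180 cells stably expressing bla under HRE control received test compounds in DMSO for 17 hrs (37C, 5% CO2), and beta-lactamase activity was then detected with the CCF4-AM FRET substrate.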

[9] = qHTS assay to identify small molecule agonists of H2AX - cell viability counter screen (AID 1224847; calls by dose curve; note: top concentration of the series differs between compounds; nearly all actives have a fitted effect of over 30% in size)
Procedure, shortened: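 Counter-screen for viability: CellTiter-Glo ATP luminescence read after 3 h compound treatment (15-point titration, 0.76% DMSO final) of CHO-K1 cells at 37C, with 30 min room-temperature reagent incubation.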

[10] = qHTS assay to identify small molecule antagonists of the estrogen related receptor (ERR) signaling pathway from Tox21 library (AID 1224848); note: nearly all actives have a fitted effect of over 50% in size; note: potency is the fitted concentration of half-maximal effect
Procedure, shortened: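 Compounds dissolved in DMSO are pin-transferred onto ERR reporter cells (2,000 per well) that have settled for 6 h at 37 C. Plates then incubate 18 h at 37 C before ONE-Glo luciferase reagent and a luminescence read 30 min later.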

[11] = qHTS assay to identify small molecule agonists of the estrogen related receptor (ERR) signaling pathway from Tox21 library (AID 1224849; calls by dose curve; note: nearly all actives have a fitted effect of over 15% in size); conditions: ERR reporter cell line, ONE-Glo luciferase, 18 h
Procedure, shortened: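 Quantitative HTS in agonist format: NTP ERR cell line, compounds transferred in DMSO after 6 h plating, 18 h incubation at 37 C, ONE-Glo luminescence endpoint.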

[12] = qHTS RealTime-Glo MT Cell Viability Assay in HepG2 cells - 24 hour (AID 1224867); note: nearly all actives have a fitted effect of over 50% in size
Procedure, shortened: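 Luminescence read-out: viable HepG2 cells reduce a prosubstrate to a NanoLuc substrate, giving a signal proportional to live cell number. Reads taken at 0, 8, 16, 24, 32 and 40 h of compound exposure at 37 C.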

[13] = qHTS RealTime-Glo MT Cell Viability Assay in HEK293 cells - 32 hour (AID 1224868); note: nearly all actives have a fitted effect of over 50% in size; note: potency is the fitted concentration of half-maximal effect; for activity change, negative = cytotoxic: top concentration of the series differs between compounds
Procedure, shortened: (§1)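 Nonlytic real-time viability readout: viable cells convert prosubstrate to NanoLuc substrate, giving luminescence proportional to live cell number. HEK293, 600 cells/well, compound added after 5 h, continuous culture at 37 C.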

[14] = A CellTox Green Cytotoxicity Assay to monitor cytotoxicity in HEK293 cells - 0 hour (AID 1224869); note: nearly all actives have a fitted effect of over 50% in size
Procedure, shortened: (§2)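 Dead-cell fluorescence measured kinetically: asymmetric cyanine dye, HEK293, 600 cells/well, 5 h settle, 23 nL cpd/DMSO, 37 C, reads 0–40 h every 8 h.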

[15] = qHTS RealTime-Glo MT Cell Viability Assay in HepG2 cells - 40 hour (AID 1224870); note: nearly all actives have a fitted effect of over 50% in size
Procedure, shortened: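 HepG2 cells (600/well) mixed with RealTime-Glo MT reagent, settled 5 h at 37 C/5% CO2 before compound addition. Nonlytic NanoLuc luminescence from viable-cell prosubstrate reduction read repeatedly during 40 h treatment at 37 C.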

[16] = A CellTox Green Cytotoxicity Assay to monitor cytotoxicity in HEK293 cells - 40 hour (AID 1224871); note: nearly all actives have a fitted effect of over 45% in size; note: potency is the fitted concentration of half-maximal effect
Procedure, shortened: as §2

[17] = qHTS assay to identify small molecule agonists of the estrogen related receptor signaling pathway with the pleiotropic PPARgamma coactivator (PGC) from Tox21 10K library (AID 1224842); note: nearly all actives have a fitted effect of over 15% in size
Procedure, shortened: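 PGC/ERR reporter cell line, 2,000 cells per well, incubated 6 h at 37 C before 23 nL compound in DMSO was added. After 18 h at 37 C, One-Glo luminescence read following 30 min at room temperature.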

[18] = qHTS RealTime-Glo MT Cell Viability Assay in HEK293 cells - 16 hour (AID 1224872)
Procedure, shortened: as §1

[19] = biological target: Nuclear receptor subfamily 1 group I member 3 (Homo sapiens) (UniProt Q14994); assay: qHTS assay to identify small molecule antagonists of the constitutive androstane receptor (CAR) signaling pathway (AID 1224838);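 note: HepG2 cells stably expressing hCAR with CYP2B6 luciferase reporter stimulated by CITCO; nearly all actives have a fitted effect of over 40% in size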
Procedure, shortened: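 Luminescence from a CYP2B6-2.2kb promoter reporter in hCAR-expressing HepG2 cells reflects CAR signaling. Cells received compounds at 15 concentrations and 50 nM CITCO (final), then incubated 24 h at 37 C/5% CO2.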

[20] = biological target: Nuclear receptor subfamily 1 group I member 3 (Homo sapiens) (UniProt Q14994); assay: qHTS assay to identify small molecule agonists of the constitutive androstane receptor (CAR) signaling pathway (AID 1224839); note: nearly all actives have a fitted effect of over 15% in size; note: potency is the fitted concentration of half-maximal effect;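 for activation: HepG2 cells stably carrying human CAR and a CYP2B6 luciferase reporter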
Procedure, shortened: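 Luminescent ONE-Glo read-out after 24 hr, 37 C exposure of double-stable HepG2-CYP2B6-hCAR reporter cells to a 15-point compound series, in the presence of 0.75 uM PK11195 (final).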
% is set by controls: 0 for no effect and ±100 for the full control effect.

Sequence of Thyrotropin receptor (Homo sapiens) (P16473 whole entry, looked up): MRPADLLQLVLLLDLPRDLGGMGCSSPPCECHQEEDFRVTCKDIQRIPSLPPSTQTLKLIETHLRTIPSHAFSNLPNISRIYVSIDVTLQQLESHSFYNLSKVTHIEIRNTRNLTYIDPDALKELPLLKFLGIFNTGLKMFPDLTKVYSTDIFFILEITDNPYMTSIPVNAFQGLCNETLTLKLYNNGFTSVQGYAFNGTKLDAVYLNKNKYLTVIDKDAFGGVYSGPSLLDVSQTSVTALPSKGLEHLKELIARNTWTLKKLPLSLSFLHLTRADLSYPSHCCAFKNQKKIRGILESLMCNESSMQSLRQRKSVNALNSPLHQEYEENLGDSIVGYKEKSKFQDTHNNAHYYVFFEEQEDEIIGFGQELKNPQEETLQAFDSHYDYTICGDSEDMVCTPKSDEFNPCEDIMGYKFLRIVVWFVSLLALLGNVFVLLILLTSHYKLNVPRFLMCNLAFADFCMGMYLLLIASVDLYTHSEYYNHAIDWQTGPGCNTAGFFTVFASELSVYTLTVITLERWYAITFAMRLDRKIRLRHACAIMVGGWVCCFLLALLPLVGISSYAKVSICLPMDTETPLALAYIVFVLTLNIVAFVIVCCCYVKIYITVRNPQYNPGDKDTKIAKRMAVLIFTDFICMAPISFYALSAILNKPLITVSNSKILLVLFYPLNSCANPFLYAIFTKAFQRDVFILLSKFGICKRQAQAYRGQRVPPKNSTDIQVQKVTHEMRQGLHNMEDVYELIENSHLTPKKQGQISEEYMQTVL
Sequence of Nuclear receptor subfamily 1 group I member 3 (Homo sapiens) (Q14994 whole entry, looked up): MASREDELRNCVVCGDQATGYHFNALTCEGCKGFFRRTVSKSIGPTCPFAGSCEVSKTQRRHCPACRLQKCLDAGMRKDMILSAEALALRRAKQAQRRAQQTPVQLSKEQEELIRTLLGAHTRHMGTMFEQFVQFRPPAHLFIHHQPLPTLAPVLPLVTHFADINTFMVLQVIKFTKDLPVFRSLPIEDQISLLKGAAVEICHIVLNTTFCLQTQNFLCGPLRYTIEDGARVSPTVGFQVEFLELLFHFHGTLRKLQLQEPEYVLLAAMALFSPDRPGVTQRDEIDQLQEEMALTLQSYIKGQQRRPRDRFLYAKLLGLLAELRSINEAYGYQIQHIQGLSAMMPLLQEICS

CCCCCc1ccc(Cl)cc1
active: Potency [13] 15.5 µM
inactive: Potency [1] | Potency [2] | Potency [3] | Potency [4] | Potency [5] | Potency [6] | Potency [7] | Potency [8] | Potency [9] | Potency [10] | activity change, positive = activation ([11]; at 92.4 µM (top of the series)) -14.2% | Potency [12] | Potency [14] | Potency [15] | Potency [16]

CN(C)Cc1cc(C(C)(C)C)c(O)c(C(C)(C)C)c1
inactive: Potency [1] | Potency [2] | Potency [3] | Potency [17] | Potency [6] | Potency [7] | Potency [8] | Potency [9] | activity change, positive = activation ([11]; at 92.4 µM (top of the series)) -28.5% | Potency [12] | Potency [13] | Potency [14] | Potency [15] | Potency [16] | Potency [18]

CC(C)(C)CC(C)(C)c1ccc(Nc2ccc(C(C)(C)CC(C)(C)C)cc2)cc1
inactive: viability change, negative = cytotoxic [1] -0.428% [at 8.39 µM] | activity change, negative = cytotoxicity [2] 7.27% [at 8.39 µM] | activity, negative = inhibition [19] 33.1% [at 8.39 µM] | viability change, negative = cytotoxic [3] -0.792% [at 8.39 µM] | activation [5] 21.9% [at 8.39 µM] | activity change, negative = cytotoxicity [6] 0.53% [at 6.97 µM] | activation (H2AX phosphorylation) [7] 0.788% [at 14 µM] | activation [8] 3.2% [at 7.01 µM] | activity change, negative = cytotoxicity [9] 0.45% [at 14 µM] | activity change, negative = cytotoxicity [12] 0.0274% [at 6.97 µM] | activity change, negative = cytotoxic [13] 9.22% [at 6.97 µM] | cytotoxicity [14] 3.78% [at 6.97 µM] | activity change, negative = cytotoxic [15] -1.04% [at 6.97 µM] | cytotoxicity increase [16] 0.599% [at 6.97 µM]

Oc1c(I)cc(Cl)c2cccnc12
active: Potency [3] 27.3 µM | Potency [10] 19.3 µM and 11.9 µM | Potency [13] 24.5 µM
12.3 µM (active) and inactive: Potency [16]
inactive: Potency [1] | Potency [2] | Potency [4] | Potency [17] | Potency [6] | Potency [9] | activity change, positive = activation ([11]; at 42.5 µM (top of the series)) -30.5% | activity change, positive = activation ([11]; at 92.4 µM (top of the series)) -54.8% | Potency [12] | Potency [14] | Potency [15] | Potency [18]

COc1cc2nc(N3CCN(C(=O)c4ccco4)CC3)nc(N)c2cc1OC
inactive: viability change, negative = cytotoxic [1] -2.7% [at 19 µM] | activity, negative = inhibition [19] 3.26% [at 19 µM] | activation [20] 0.371% [at 19 µM] | activation [5] -0.792% [at 19 µM] | activity change, negative = cytotoxicity [9] -2.17% [at 31.6 µM] | activity change, negative = cytotoxicity [12] -23% [at 15.8 µM] | activity change, negative = cytotoxic [13] -17.7% [at 15.8 µM] | cytotoxicity [14] 2.18% [at 15.8 µM] | cytotoxicity increase [16] 63.2% [at 15.8 µM] | activity change, negative = cytotoxicity [18] -20% [at 15.8 µM]

CCCCC/C=C\C/C=C\CCCCCCCC(=O)O
inactive: Potency [1] | Potency [2] | Potency [3] | Potency [5] | Potency [7] | Potency [9] | Potency [13] | Potency [14] | Potency [15] | Potency [16]

CC1(C)CCC[C@]2(C)[C@H]3CC(=O)O[C@]3(C)CC[C@@H]12
active: Potency [5] 19.3 µM | Potency [16] 49 µM
inactive: Potency [1] | Potency [19] | Potency [20] | Potency [3] | Potency [6] | Potency [8] | Potency [12] | Potency [13] | Potency [14] | Potency [15] | Potency [18]

Cc1cc(C(C)(C)C)cc(C)c1CC1=NCCN1
inactive: Potency [1] | Potency [19] | Potency [20] | Potency [3] | Potency [4] | Potency [5] | Potency [6] | Potency [7] | Potency [9] | Potency [10] | activity change, positive = activation ([11]; at 42.5 µM (top of the series)) -3.5% | Potency [12] | Potency [13] | Potency [14] | Potency [15] | Potency [16] | Potency [18]

CNC(=O)c1ccccc1Sc1ccc2c(/C=C/c3ccccn3)n[nH]c2c1
active: Potency [20] 1.06 µM | Potency [13] 9.52 µM
inactive: Potency [1] | Potency [19] | Potency [5] | Potency [6] | Potency [8] | Potency [14] | Potency [15]
